SMILES strings stand for the structures. Hit rate of the full screen: of about 320,000 compounds, about 9,100 (2.8%) were called active. Another 3% or so got no clear call; they are omitted. Calls come from the whole dose curve; as a rule, active = well fitted activation curve with a large enough effect; inconclusive = small, poorly fitted or top-dose-only effect; inactive = no such curve, though single readings can be large or run the other way. The entries come from a sample that favours actives as a whole. A call without a number means that no potency is given here.
Potency is the fitted concentration of half-maximal effect.

A short description of this assay: qHTS Assay for Rab9 Promoter Activators. Note: nearly all actives have a fitted effect of over 60% in size. As to conditions: Huh7 Rab9 promoter-luciferase reporter, luminescence, 24 h; series mostly up to 9.22 µM. In a few lines: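 Rab9 promoter-driven luciferase in stably transfected Huh7 cells; 1500 cells/well rested 2 h, exposed to compound in DMSO for 24 h at 37 °C, 5% CO2. Luminescence read 10 min after adding luciferase reagent at ambient temperature.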
(qHTS replaces the single test concentration by a dilution series.)
`O=C(O)c1cc(S(=O)(=O)Nc2ccc3cn[nH]c3c2)ccc1Br`: the Potency entry was “inactive”. As to `CCOc1ccc(NC(=O)CN(C)C(=O)CCSc2ccc(F)cc2)cc1OCC`, the Potency result was “inactive”.

With `O=c1c2ccccc2ncn1/N=C/c1ccccc1`, the Potency was 0.447 µM (active).

Take `COC(=O)c1cc(NC(=O)C2C3C=CC(C3)C2C(=O)O)cc(C(=O)OC)c1` (stereo not given): the Potency result was “inactive”. On to `COc1cc(OC)cc(C(=O)OCC(=O)Nc2ccc(F)cc2F)c1`, for which the Potency entry was “inactive”.

As for `C/C(=N\NC(=S)Nc1ccc(C)cc1)c1cc2ccccc2o1`, the Potency result is “inactive”.

Take `CCOc1ccc(S(=O)(=O)NCCC(=O)NCC2CCCO2)cc1` (stereo not given): the Potency entry is “inactive”. The result for `C/C(CC(=O)Nc1ccc(N(C)C)cc1)=N\NC(=O)c1ccccc1F` reads “inactive”.

For `O=C(CSc1nnc(COc2ccc(Cl)cc2)n1Cc1ccco1)N1CCNC1=O`, the Potency result was “inactive”. As to `COc1ccc(C(=O)O/N=C(\N)c2ccccn2)cc1[N+](=O)[O-]`, the Potency is 4.47 µM (active). Turning to `C=CCNc1nc(N)c(C(=C(C#N)C#N)c2ccccc2)s1`, the Potency result was “inactive”. As to `CCOC(=O)C(C)N(c1ccccc1Cl)S(C)(=O)=O` (stereo not given), the Potency result was “inactive”. For `CC(NS(=O)(=O)c1ccc(Cl)cc1)C(=O)Nc1ccc2c(c1)OCCO2` (stereo not given), the Potency entry was “inactive”.

Regarding `CCOC(=O)c1cc(C(C)C)sc1NC(=O)COC(=O)c1nccnc1N`, the Potency result was “inactive”. For `CC1CN(C(=S)SCC(=O)c2ccccc2)CC(C)O1` (stereo not given) the value was “inactive”; for `CCOC(=O)c1ccc(NC(=O)Cc2cccs2)cc1`, 4.47 µM (active); for `COCC(C)NC(=O)c1ccc(-n2nc(C(F)(F)F)cc2-c2cccs2)cc1` (stereo not given), “inactive”. `Cc1c(Br)c([N+](=O)[O-])nn1CC(=O)N1CCN(Cc2ccccc2)CC1`: the Potency entry is “inactive”. On to `CCCN(CC1CC1)C(=S)NC(=O)c1ccccc1Br`, for which the Potency result was “inactive”. `O=C(Nc1cccnc1Cl)c1cc(-c2ccccc2O)on1`: the Potency result was “inactive”.

In the case of `Cc1ccc(C(=O)Cn2cc([N+](=O)[O-])nc2C)cc1`, the Potency result was “inactive”. Take `COc1ccc2c(Cl)c(C(=O)NCc3ccco3)sc2c1`: the Potency was 3.16 µM (active). With `COc1ccc(S(=O)(=O)N2CCOCC2)cc1NC(=O)c1ccc(OCC(C)C)c(OC)c1`, the Potency result was “inactive”. In the case of `Cc1ccc(OCCCC(=O)Nc2ccc3c(c2)OCCO3)cc1`, the Potency result was “inactive”. For the molecule `O=C(CCCc1ccccc1)NCc1ccccc1`, the Potency result was “inactive”. As for `C/C(=N\NC(=O)c1ccccc1F)c1ccccn1`, the Potency was 0.316 µM (active).

In the case of `Cc1ccc(-c2csc(NC3OC(=O)c4ccccc43)n2)cc1` (stereo not given), the Potency entry was “inactive”. Take `Cc1nnc(NC(=O)/C=C/c2ccco2)s1`: the Potency result was “inactive”. As for `CC1CC(=O)Nc2ccccc2N1C(=O)COc1ccc2cc(Br)ccc2c1` (stereo not given), the Potency result is “inactive”.

With `CC(C)C(=O)Nc1ccc2c(c1)oc1ccccc12`, the Potency was 0.891 µM (active).

Values taken from PubChem BioAssay AID485297 (National Center for Advancing Translational Sciences (NCATS), 2010).
